Results filed as inconclusive are left out. Calls of active or inactive are those of the source. The call rests on the fitted dose curve; in most records, active means well fitted inhibition curve with a large enough effect; inconclusive means small, poorly fitted or top-dose-only effect; inactive means flat fitted curve, though single readings scatter. Where a SMILES comes first, the peptide text is derived from it. Bridges are numbered along the chain shown (N, C = ends). [ ]: non-standard residue; d: D form. The star is where a group is joined. ξ: configuration not given here. d(aThr) = C[C@@H](O)[C@@H](N)C(=O)O; ξThr(3R) = C[C@@H](O)C(N)C(=O)O; X3 = CC[C@@H](C)CCCCC(=O)*; dDab = NCC[C@@H](N)C(=O)O

Experimental findings from PubChem BioAssay (NCATS) are described below.
On the % scale 0 is the no-effect control and ±100 the full control effect; potency means the concentration at half of the fitted maximal effect.

Chain of Voltage-gated inwardly rectifying potassium channel KCNH2 (Homo sapiens) (Q12809 whole entry, looked up): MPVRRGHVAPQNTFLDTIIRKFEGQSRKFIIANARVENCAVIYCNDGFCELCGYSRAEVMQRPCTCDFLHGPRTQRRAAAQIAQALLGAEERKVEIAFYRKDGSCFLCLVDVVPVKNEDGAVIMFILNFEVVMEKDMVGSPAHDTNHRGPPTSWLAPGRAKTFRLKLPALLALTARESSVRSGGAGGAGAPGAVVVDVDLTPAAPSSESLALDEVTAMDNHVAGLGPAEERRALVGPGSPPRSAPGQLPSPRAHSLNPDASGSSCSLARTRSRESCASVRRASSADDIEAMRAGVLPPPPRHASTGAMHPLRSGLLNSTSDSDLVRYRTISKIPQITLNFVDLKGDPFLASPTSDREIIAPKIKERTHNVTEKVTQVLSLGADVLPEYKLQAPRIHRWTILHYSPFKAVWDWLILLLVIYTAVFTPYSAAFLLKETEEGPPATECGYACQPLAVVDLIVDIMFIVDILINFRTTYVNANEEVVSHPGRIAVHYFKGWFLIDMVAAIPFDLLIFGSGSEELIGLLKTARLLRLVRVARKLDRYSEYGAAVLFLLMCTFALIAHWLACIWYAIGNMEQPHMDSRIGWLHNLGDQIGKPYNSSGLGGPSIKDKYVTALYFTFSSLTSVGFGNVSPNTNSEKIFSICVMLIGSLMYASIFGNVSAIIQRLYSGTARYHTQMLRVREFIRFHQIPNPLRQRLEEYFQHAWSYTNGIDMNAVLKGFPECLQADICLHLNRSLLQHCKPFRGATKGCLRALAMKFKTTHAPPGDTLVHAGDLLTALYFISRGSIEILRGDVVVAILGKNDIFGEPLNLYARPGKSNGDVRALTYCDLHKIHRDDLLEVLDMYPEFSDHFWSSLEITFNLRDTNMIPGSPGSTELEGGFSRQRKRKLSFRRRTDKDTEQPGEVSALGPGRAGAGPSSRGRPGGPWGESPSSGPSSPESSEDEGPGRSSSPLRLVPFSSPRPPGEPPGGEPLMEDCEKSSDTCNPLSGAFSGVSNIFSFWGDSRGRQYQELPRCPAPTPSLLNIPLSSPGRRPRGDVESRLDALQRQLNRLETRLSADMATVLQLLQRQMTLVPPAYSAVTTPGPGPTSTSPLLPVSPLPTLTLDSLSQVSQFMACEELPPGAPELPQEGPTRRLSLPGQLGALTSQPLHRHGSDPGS

The target of the assay is Voltage-gated inwardly rectifying potassium channel KCNH2 (Homo sapiens) (UniProt Q12809). Nature of the assay: qHTS Assay for Small Molecule Inhibitors of the Human hERG Channel Activity (AID 588834).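 Further: lower thallium flux fluorescence means stronger hERG block; nearly all actives have a fitted effect of over 50% in size.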 On activity change, negative = inhibition: top concentration of the series differs between compounds. The note with it: U2OS BacMam hERG, FluxOR thallium flux fluorescence; series mostly up to 46.1 µM; activity change, negative = inhibition: at the top concentration. In outline:
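Concentration-response qHTS measuring drop in thallium-sensitive dye signal. U2OS cells carrying BacMam hERG; compound exposure ~10 min, then stimulation buffer and 2 min read at 1 sec intervals.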
A general note: qHTS replaces the single test concentration by a dilution series.
For the compound `CC[C@@H]1/C=C(\C)C[C@H](C)C[C@H](OC)[C@H]2O[C@@](O)(C(=O)C(=O)N3CCCC[C@H]3C(=O)O[C@H](/C(C)=C/[C@@H]3CC[C@@H](Cl)[C@H](OC)C3)[C@H](C)[C@@H](O)CC1=O)[C@H](C)C[C@@H]2OC`, the “activity change, negative = inhibition” value is 3.82% (inactive).
As for `Nc1nc2c(c(=O)[nH]1)N(C=O)C(CNc1ccc(C(=O)N[C@@H](CCC(=O)O)C(=O)O)cc1)CN2` (some centres undefined), the “activity change, negative = inhibition” value is -63.6% [at 20.6 µM] (inactive).
Regarding `CCCCCCCCCc1ccc(OCCOCCO)cc1`, the Potency was 14.1 µM (active).
Regarding `CN[C@@H]1[C@H](O[C@H]2[C@H](O[C@H]3[C@H](O)[C@@H](O)[C@H](N=C(N)N)[C@@H](O)[C@@H]3N=C(N)N)O[C@@H](C)[C@]2(O)CO)O[C@@H](CO)[C@H](O)[C@H]1O`, the “activity change, negative = inhibition” value is 17.2% (inactive).
`C=CC[N@@+]12CC[C@@]34c5ccccc5N5/C=C6/[C@H]7C[C@H]8[C@@]9(CC[N@@+]8(CC=C)C/C7=C/CO)c7ccccc7N(/C=C(/[C@@H](C[C@@H]31)/C(=C\CO)C2)[C@H]54)[C@@H]69`: the “activity change, negative = inhibition” value was 5.19% [at 20.6 µM] (inactive).
Consider `C=N[C@@H](C(=O)N[C@@H]1C(=O)N2[C@@H]1SC(C)(C)[C@@H]2C(=O)O)c1ccccc1`, for which the “activity change, negative = inhibition” value was 10.4% (inactive).
Take `CC(C)(C)NCC(O)c1ccc(O)c(CO)n1` (centres undefined): the “activity change, negative = inhibition” value was -25.2% (inactive).
On to `CC(=O)N[C@@H]([C@@H](O)[C@H](O)[C@H](O)CO)[C@@H](O)CC(=O)C(=O)O`, for which the “activity change, negative = inhibition” value was 17.7% (inactive).
For the compound `CC(C)(CO)[C@@H](O)C(=O)NCCCC(=O)O`, the “activity change, negative = inhibition” value is 9.65% (inactive).
Regarding `CCN1C(=O)NC(c2ccccc2)C1=O` (centres undefined), the “activity change, negative = inhibition” value is -4.23% [at 20.6 µM] (inactive).
For the compound `CC(=C\c1ccccc1)/C=C1/SC(=S)N(CC(=O)O)C1=O`, the “activity change, negative = inhibition” value is 5.7% (inactive).
In the case of `CCOC(=O)[C@H](CS)NCCN[C@@H](CS)C(=O)OCC`, the “activity change, negative = inhibition” value is 18.2% (inactive).
As to `O=C(OC[C@H]1O[C@](O)(COC(=O)c2cccnc2)[C@@H](OC(=O)c2cccnc2)[C@@H]1OC(=O)c1cccnc1)c1cccnc1`, the “activity change, negative = inhibition” value was -18.3% (inactive).
In the case of `CC1=CC(=C(c2ccc(N)cc2)c2ccc(N)cc2)C=CC1=N`, the “activity change, negative = inhibition” value was -27.1% (inactive).
Turning to `CC(CN1c2ccccc2Sc2cccnc21)N(C)C` (centres undefined), the Potency was 0.891 µM (active).
Turning to `CCN(CC)CCOCCOC(=O)C(CC)(CC)c1ccccc1`, the Potency was 14.1 µM (active).
With `CC(O)[C@H]1CC[C@H]2[C@@H]3CC[C@@H]4C[C@@H](O)CC[C@]4(C)[C@H]3CC[C@]12C` (some centres undefined), the “activity change, negative = inhibition” value was -11.5% (inactive).
Turning to `CCCCC(O)c1ccccc1` (centres undefined), the “activity change, negative = inhibition” value is -10.1% (inactive).
For the compound `O=C(OC[C@H]1O[C@@H](OC(=O)c2cc(O)c(O)c(OC(=O)c3cc(O)c(O)c(O)c3)c2)[C@H](OC(=O)c2cc(O)c(O)c(OC(=O)c3cc(O)c(O)c(O)c3)c2)[C@@H](OC(=O)c2cc(O)c(O)c(OC(=O)c3cc(O)c(O)c(O)c3)c2)[C@@H]1OC(=O)c1cc(O)c(O)c(OC(=O)c2cc(O)c(O)c(O)c2)c1)c1cc(O)c(O)c(OC(=O)c2cc(O)c(O)c(O)c2)c1`, the Potency was 25.1 µM (active).
With `CCCCCCCCCCCC(=O)OC[C@@H](O)C1OC[C@H](O)[C@H]1O` (some centres undefined), the “activity change, negative = inhibition” value was 13.1% (inactive).
With `NC(=O)OC[C@@H]1[C@H](NC(=O)/C(=N\OCC(=O)O)c2csc(N)n2)C(=O)N1S(=O)(=O)O`, the “activity change, negative = inhibition” value was 0.525% (inactive).
Consider `O=C1C2CC3CC1CC(O)(C3)C2`, for which the “activity change, negative = inhibition” value was 4.5% (inactive).
For `NC[C@@H]1CC[C@@H](N)[C@@H](O[C@H]2[C@H](O)[C@@H](O[C@H]3O[C@H](CO)[C@@H](O)[C@H](N)[C@H]3O)[C@H](N)C[C@@H]2N)O1`, the “activity change, negative = inhibition” value was 3.15% (inactive).
For `CC(C)CN(C[C@@H](O)[C@H](Cc1ccccc1)NC(=O)O[C@@H]1CCOC1)S(=O)(=O)c1ccc(N)cc1`, the “activity change, negative = inhibition” value was -10.3% (inactive).
For the compound `Cc1cccc(C)c1Nc1ncccc1C(=O)O`, the “activity change, negative = inhibition” value is -14.1% (inactive).
`COc1ccc2cc([C@H](C)CO)ccc2c1`: the “activity change, negative = inhibition” value was 6.8% (inactive).
Regarding `CN[C@H](CC(C)C)C(=O)N[C@H]1C(=O)N[C@@H](CC(N)=O)C(=O)N[C@H]2C(=O)N[C@H]3C(=O)N[C@H](C(=O)N[C@@H](C(=O)O)c4cc(O)cc(O)c4-c4cc3ccc4O)[C@H](O)c3ccc(c(Cl)c3)Oc3cc2cc(c3O[C@@H]2O[C@H](CO)[C@@H](O)[C@H](O)[C@H]2O[C@H]2C[C@](C)(N)C(O)[C@H](C)O2)Oc2ccc(cc2Cl)[C@H]1O` (some centres undefined), the “activity change, negative = inhibition” value was 8.77% (inactive).
For the compound `CCCC1C(=O)N2C(N(C)C)=Nc3ccc(C)cc3N2C1=O` (centres undefined), the “activity change, negative = inhibition” value is -2.03% [at 20.6 µM] (inactive).
With `O=C1CC[C@@H](C(=O)N[C@H]2C[C@@H]2c2ccccc2)N1`, the “activity change, negative = inhibition” value is 21.5% (inactive).
Consider `CC[C@@H](C)[C@H](N)C(=O)O`, for which the “activity change, negative = inhibition” value was 17.3% (inactive).
For `CC(C)CCC[C@@H](C)[C@H]1CC(=O)C2=C3CC[C@H]4C[C@@H](O)CC[C@]4(C)[C@H]3CC[C@@]21C`, the “activity change, negative = inhibition” value was -27.1% (inactive).
On the same count and under the same terms, as for `CC[C@@H](C)CCCCC(=O)N[C@H](CCN)C(=O)N[C@@H](C(=O)N[C@H](CCN)C(=O)N[C@@H]1CCNC(=O)C([C@@H](C)O)NC(=O)[C@@H](CCN)NC(=O)[C@@H](CCN)NC(=O)[C@@H](CC(C)C)NC(=O)[C@@H](Cc2ccccc2)NC(=O)[C@@H](CCN)NC1=O)[C@@H](C)O` (stereo partly drawn) (X3-[dDab][d(aThr)][dDab][dDab][dDab][dF][dL][dDab][dDab][ξThr(3R)]; lactam 4-C), the figure is 2.11% (inactive); as for `CC(=NCc1ccccc1)c1ccccc1O`, 17.8% (inactive); as for `NC(=O)c1cc[n+](CC2=C(C(=O)O)N3C(=O)[C@@H](NC(=O)C(c4ccccc4)S(=O)(=O)[O-])[C@H]3SC2)cc1` (some centres undefined), 4.95% [at 20.6 µM] (inactive).
For `C[C@@H]1O[C@@H](OC[C@H]2O[C@@H](Oc3c(-c4ccc(OCCO)c(OCCO)c4)oc4cc(OCCO)cc(O)c4c3=O)[C@H](O)[C@@H](O)[C@@H]2O)[C@H](O)[C@H](O)[C@H]1O`, the “activity change, negative = inhibition” value was -0.235% (inactive).
Still for that read-out and setting: as for `OC[C@H]1O[C@@H](O[C@H]2[C@H](O)[C@@H](O)[C@H](O)O[C@@H]2CO)[C@H](O)[C@@H](O)[C@@H]1O`, the figure is 18.8% (inactive).
On to `COC(=O)[C@H]1[C@H]2C[C@@H]3c4[nH]c5cc(OC)ccc5c4CCN3C[C@H]2C[C@H](OC)[C@@H]1OC`, for which the Potency was 4.47 µM (active).
Regarding `CC[C@H](C)[C@@H]1NC(=O)[C@H](Cc2ccc(O)cc2)NC(=O)[C@@H](N)CSSC[C@@H](C(=O)N2CCC[C@H]2C(=O)N[C@@H](CC(C)C)C(=O)NCC(N)=O)NC(=O)[C@H](CC(N)=O)NC(=O)[C@H](CCC(N)=O)NC1=O`, the “activity change, negative = inhibition” value is 22.5% (inactive).
On the same count and under the same terms, as for `CO[C@H]1C[C@H](O[C@@H]2/C(C)=C/C[C@@H]3C[C@@H](C[C@]4(CC[C@H](C)[C@@H](C5CCCCC5)O4)O3)OC(=O)[C@@H]3C=C(C)/C(=N/O)[C@H]4OC/C(=C\C=C\[C@@H]2C)[C@]43O)O[C@@H](C)[C@@H]1O`, the figure is 13.2% (inactive).
